# From PubChem BioAssay AID488864 (Broad Institute, 2010)
# Entries with a potency or affinity are not part of this list. A number with no mark means an inactive call. Calls of active or inactive are those of the source.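 The calls were made as follows: active = ATP signal reduced by compound, with fitted active dose under ten times the top valid tested dose; inactive = the rest, compounds that increase ATP levels included.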
# Assay: cellular ATP toxicity in rat beta cells – cell-based, CellTiter-Glo luminescence, INS-1E, dry powder, cytotoxicity control for beta-cell cytokine protection project, dose response (AID 488864)
# Conditions: INS-1E rat beta cells, 48 h, no cytokines; series mostly up to 26 µM; activity change, negative = ATP decrease: at the top concentration
Structure (SMILES),"activity change, negative = ATP decrease",outcome
C[C@@H]1CN([C@@H](C)CO)C(=O)c2cccc(NC(=O)Nc3ccccc3)c2O[C@H]1CN(C)S(=O)(=O)c1ccc(F)cc1,-0.503%,
C[C@H]1CN([C@@H](C)CO)C(=O)c2cccc(NC(=O)NC3CCCCC3)c2O[C@@H]1CN(C)S(C)(=O)=O,-1.82%,
Cc1noc(C)c1NC(=O)N(C)C[C@@H]1Oc2c(NC(=O)Nc3cccc4ccccc34)cccc2C(=O)N([C@@H](C)CO)C[C@H]1C,0.037%,
C[C@@H]1CN([C@@H](C)CO)C(=O)c2cccc(NC(=O)Nc3cccc4ccccc34)c2O[C@H]1CN(C)C(=O)Nc1ccc(C(F)(F)F)cc1,-5.68% [at 23.5 µM],
COc1ccc(S(=O)(=O)N(C)C[C@@H]2Oc3c(NC(=O)c4cnccn4)cccc3C(=O)N([C@@H](C)CO)C[C@H]2C)cc1,-2.23%,
COc1ccc(S(=O)(=O)N(C)C[C@@H]2Oc3c(NS(=O)(=O)c4ccc(F)cc4)cccc3C(=O)N([C@@H](C)CO)C[C@H]2C)cc1,0.223%,
COc1ccc(S(=O)(=O)N(C)C[C@@H]2Oc3c(NS(=O)(=O)c4ccc(C)cc4)cccc3C(=O)N([C@@H](C)CO)C[C@H]2C)cc1,7.96% [at 23.5 µM],
C[C@@H]1CN([C@@H](C)CO)C(=O)c2cccc(NC(=O)Nc3cccc4ccccc34)c2O[C@H]1CN(C)S(=O)(=O)c1cccs1,8.1%,
COc1ccc(S(=O)(=O)N(C)C[C@@H]2Oc3c(NC(=O)Nc4c(C)noc4C)cccc3C(=O)N([C@@H](C)CO)C[C@H]2C)cc1,2.2%,
Cc1ccc(S(=O)(=O)N(C)C[C@@H]2Oc3c(NC(=O)Nc4cccc5ccccc45)cccc3C(=O)N([C@@H](C)CO)C[C@H]2C)cc1,5.11%,
C[C@@H]1CN([C@@H](C)CO)C(=O)c2cccc(NC(=O)Nc3cccc4ccccc34)c2O[C@H]1CN(C)C(=O)Nc1ccc(F)cc1,9.31%,
C[C@@H]1CN([C@H](C)CO)C(=O)c2cccc(NC(=O)Nc3ccc(F)cc3)c2O[C@H]1CN(C)S(=O)(=O)c1ccc(Cl)cc1,11.6%,
C[C@@H]1CN([C@@H](C)CO)C(=O)c2cccc(NC(=O)Nc3cccc4ccccc34)c2O[C@H]1CN(C)S(=O)(=O)c1ccccc1,6.66%,
C[C@@H]1CN([C@@H](C)CO)C(=O)c2cccc(NC(=O)Nc3cccc4ccccc34)c2O[C@H]1CN(C)S(=O)(=O)c1ccc2c(c1)OCCO2,,inactive
C[C@@H]1CN([C@@H](C)CO)C(=O)c2cccc(NC(=O)Nc3cccc4ccccc34)c2O[C@H]1CN(C)S(=O)(=O)c1ccccc1F,6.08%,
COc1ccc(S(=O)(=O)N(C)C[C@H]2Oc3c(NC(=O)Nc4cccc5ccccc45)cccc3C(=O)N([C@@H](C)CO)C[C@@H]2C)cc1,9.1%,
COc1ccc(S(=O)(=O)N(C)C[C@@H]2Oc3c(NC(=O)Nc4ccc5c(c4)OCO5)cccc3C(=O)N([C@@H](C)CO)C[C@H]2C)cc1,9.54%,
C[C@@H]1CN([C@@H](C)CO)C(=O)c2cccc(NC(=O)Nc3cccc4ccccc34)c2O[C@H]1CN(C)S(=O)(=O)c1ccc2c(c1)OCO2,-1.3%,
